Results: PubChem BioAssay AID1159580 (chemical genetic matrix, 2015)
Hit rate of the full screen: of about 5,500 compounds, about 2,000 (36%) were called active. Another 18% or so got no clear call; they are omitted. No stated cut-off is given here; in the data, active means normalized growth mostly below about 0.91 (no sharp cut-off); inconclusive means no clear call, values can overlap the other calls; inactive means mostly above about 0.92. The list shows a part of the results.

Assay: chemical genetic growth profiling, strain panel (AID 1159580);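 further: tested at 20 µM; growth read once vehicle control cultures reached saturation at 30 °C; 1 = growth at the plate median or of vehicle wells; lower values mean less growth of the strain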
Settings: growth OD

Measured: normalized growth

NC(=O)N1c2ccccc2CC(=O)c2ccccc21
inactive: S. cerevisiae deletion strains, locus YKL009W, strain mrt4, hits give low values 1.01 | S. cerevisiae deletion strains, locus YKL068W, hits give low values 0.994 | S. cerevisiae deletion strains, locus YKL085W, strain MDH1 (second series), hits give low values 1.02 | S. cerevisiae deletion strains, locus YKL085W, strain MDH1, hits give low values 1.02 | S. cerevisiae deletion strains, locus YKL160W, strain elf1, hits give low values 1.05 | S. cerevisiae deletion strains, locus YKL190W, strain CNB1, hits give low values 1 | S. cerevisiae deletion strains, locus YKR001C, strain vps1, hits give low values 0.969 | S. cerevisiae deletion strains, locus YKR026C, strain gcn3, hits give low values 0.972 | S. cerevisiae deletion strains, locus YKR091W, strain srl3, hits give low values 0.989 | S. cerevisiae deletion strains, locus YLL001W, strain dnm1, hits give low values 0.969 | S. cerevisiae deletion strains, locus YLL026W, hits give low values 0.988 | S. cerevisiae deletion strains, locus YLL041C, strain sdh2, hits give low values 0.982 | S. cerevisiae deletion strains, locus YLR027C, strain aat2, hits give low values 0.999 | S. cerevisiae deletion strains, locus YLR039C, strain RIC1, hits give low values 0.972 | S. cerevisiae deletion strains, locus YLR058C, strain SHM2, hits give low values 0.988 | S. cerevisiae deletion strains, locus YLR102C, strain apc9, hits give low values 0.979 | S. cerevisiae deletion strains, locus YLR113W, strain HOG1, hits give low values 0.96 | S. cerevisiae deletion strains, locus YLR221C, strain rsa3, hits give low values 0.962 | S. cerevisiae deletion strains, locus YLR258W, strain gsy2, hits give low values 1.01 | S. cerevisiae deletion strains, locus YLR262C, strain YPT6 (second series), hits give low values 1.01 | S. cerevisiae deletion strains, locus YLR262C, strain YPT6, hits give low values 1.01 | S. cerevisiae deletion strains, locus YLR268W, strain sec22, hits give low values 1 | S. cerevisiae deletion strains, locus YLR320W, strain mms22, hits give low values 0.945 | S. cerevisiae deletion strains, locus YLR330W, strain CHS5, hits give low values 0.989 | S. cerevisiae deletion strains, locus YLR342W, strain FKS1 (second series), hits give low values 0.949 | S. cerevisiae deletion strains, locus YLR342W, strain FKS1, hits give low values 0.998 | S. cerevisiae deletion strains, locus YLR357W, strain rsc2, hits give low values 0.993 | S. cerevisiae deletion strains, locus YLR370C, strain arc18, hits give low values 1 | S. cerevisiae deletion strains, locus YLR371W, strain rom2, hits give low values 0.969 | S. cerevisiae deletion strains, locus YLR384C, strain iki3, hits give low values 0.983 | S. cerevisiae deletion strains, locus YLR418C, strain cdc73, hits give low values 1.01 | S. cerevisiae deletion strains, locus YML016C, strain PPZ1, hits give low values 0.985 | S. cerevisiae deletion strains, locus YML032C, strain rad52, hits give low values 0.96 | S. cerevisiae deletion strains, locus YML120C, strain ndi1, hits give low values 0.949 | S. cerevisiae deletion strains, locus YML124C, strain tub3, hits give low values 0.979 | S. cerevisiae deletion strains, locus YMR058W, strain fet3, hits give low values 0.978 | S. cerevisiae deletion strains, locus YMR078C, strain ctf18, hits give low values 0.973 | S. cerevisiae deletion strains, locus YMR125W, strain sto1, hits give low values 0.971 | S. cerevisiae deletion strains, locus YMR129W, hits give low values 0.992 | S. cerevisiae deletion strains, locus YMR205C, strain PFK2, hits give low values 0.96 | S. cerevisiae deletion strains, locus YMR223W, strain ubp8, hits give low values 0.962 | S. cerevisiae deletion strains, locus YMR231W, strain pep5, hits give low values 0.971 | S. cerevisiae deletion strains, locus YMR263W, strain SAP30, hits give low values 1.02 | S. cerevisiae deletion strains, locus YMR307W, strain GAS1, hits give low values 0.881 | S. cerevisiae deletion strains, locus YNL067W, strain RPL9B, hits give low values 1.02 | S. cerevisiae deletion strains, locus YNL071W, strain lat1, hits give low values 0.979 | S. cerevisiae deletion strains, locus YNL128W, strain TEP1, hits give low values 1.01 | S. cerevisiae deletion strains, locus YNL153C, strain GIM3, hits give low values 1.02 | S. cerevisiae deletion strains, locus YNL183C, strain NPR1, hits give low values 0.943 | S. cerevisiae deletion strains, locus YNL209W, strain ssb2, hits give low values 0.988 | S. cerevisiae deletion strains, locus YNL233W, strain BNI4, hits give low values 1 | S. cerevisiae deletion strains, locus YNL248C, strain rpa49, hits give low values 0.997 | S. cerevisiae deletion strains, locus YNL250W, strain rad50, hits give low values 0.99 | S. cerevisiae deletion strains, locus YNL271C, strain bni1, hits give low values 0.974 | S. cerevisiae deletion strains, locus YNL298W, strain CLA4, hits give low values 0.974 | S. cerevisiae deletion strains, locus YNL307C, strain MCK1, hits give low values 0.96 | S. cerevisiae deletion strains, locus YNL322C, strain KRE1 (second series), hits give low values 0.986 | S. cerevisiae deletion strains, locus YNL322C, strain KRE1, hits give low values 0.998 | S. cerevisiae deletion strains, locus YNR049C, strain mso1, hits give low values 0.991 | S. cerevisiae deletion strains, locus YNR052C, strain pop2, hits give low values 0.962 | S. cerevisiae deletion strains, locus YOL006C, strain TOP1, hits give low values 1.03 | S. cerevisiae deletion strains, locus YOL012C, strain htz1 0.873 | S. cerevisiae deletion strains, locus YOL147C, strain pex11, hits give low values 0.991 | S. cerevisiae deletion strains, locus YOR001W, strain rrp6, hits give low values 0.949 | S. cerevisiae deletion strains, locus YOR061W, strain CKA2, hits give low values 0.994 | S. cerevisiae deletion strains, locus YOR069W, strain VPS5, hits give low values 0.975 | S. cerevisiae deletion strains, locus YOR070C, strain gyp1, hits give low values 1 | S. cerevisiae deletion strains, locus YOR080W, strain dia2, hits give low values 1 | S. cerevisiae deletion strains, locus YOR083W, strain WHI5, hits give low values 0.99 | S. cerevisiae deletion strains, locus YOR106W, strain vam3, hits give low values 1.03 | S. cerevisiae deletion strains, locus YOR136W, strain idh2, hits give low values 0.98 | S. cerevisiae deletion strains, locus YOR144C, strain elg1, hits give low values 0.986 | S. cerevisiae deletion strains, locus YOR184W, strain ser1, hits give low values 0.951 | S. cerevisiae deletion strains, locus YOR231W, strain MKK1, hits give low values 0.999 | S. cerevisiae deletion strains, locus YOR265W, strain rbl2, hits give low values 0.996 | S. cerevisiae deletion strains, locus YOR270C, strain vph1, hits give low values 0.929 | S. cerevisiae deletion strains, locus YOR290C, strain snf2, hits give low values 1.02 | S. cerevisiae deletion strains, locus YOR316C, strain cot1, hits give low values 0.983 | S. cerevisiae deletion strains, locus YPL051W, strain arl3, hits give low values 1.04 | S. cerevisiae deletion strains, locus YPL055C, strain LGE1, hits give low values 1.03 | S. cerevisiae deletion strains, locus YPL078C, strain atp4, hits give low values 1.01 | S. cerevisiae deletion strains, locus YPL106C, strain sse1, hits give low values 1.01 | S. cerevisiae deletion strains, locus YPL240C, strain hsp82, hits give low values 0.986 | S. cerevisiae deletion strains, locus YPL241C, strain CIN2, hits give low values 0.996 | S. cerevisiae deletion strains, locus YPL256C, strain CLN2, hits give low values 0.992 | S. cerevisiae deletion strains, locus YPR119W, strain clb2, hits give low values 0.997 | S. cerevisiae deletion strains, locus YPR141C, strain kar3, hits give low values 0.987 | S. cerevisiae deletion strains, locus YPR163C, strain tif3, hits give low values 0.983 | S. cerevisiae deletion strains, locus YPR167C, strain met16, hits give low values 0.979 | S. cerevisiae deletion strains, strain wtn01, hits give low values 0.999 | S. cerevisiae strains, strain wild type, hits give low values 0.989
